In PMC4552634, “A New Set of Chemical Starting Points with Plasmodium falciparum Transmission-Blocking Potential for Antimalarial Drug Discovery” (PLoS ONE, 2015):
The campaign covered roughly 13,000 compounds. About 3,200 (25%) showed an effect of 50% or more. The list shows a part of the results.

These compounds were tested on P. falciparum stage V gametocytes. Details: 48 h, 5 µM; inhibitor.
Parameters: BacTiter-Glo ATP luminescence viability of purified stage V gametocytes in 384-well plates, per cent inhibition versus DMSO

Row | Structure (SMILES) | % Inhibition [%]
1 | CC(C)(C)c1ccc(N2C(N)=NC(N)=NC2(C)C)cc1Cl [TCMDC-137710] | 44.95
2 | COC(=O)c1cccc(NC(=O)NC2CCN(c3ccnc(Nc4cc(OC)c(OC)c(OC)c4)n3)C2)c1 (stereo not drawn) [TCMDC-133630] | -28.99
3 | N#Cc1ccc(N2CCN(Cc3ccc(-c4ccc(-c5nc6cc(C(F)(F)F)ccc6[nH]5)s4)cc3)CC2)nc1.O=C(O)C(F)(F)F [TCMDC-133110] | -11.35
4 | CN1CCC(C(=O)N(Cc2ccc(-c3ccc(CNCCc4ccc(S(C)(=O)=O)cc4)cn3)cc2)C2Cc3ccccc3C2)CC1 [TCMDC-141508] | 99.19
5 | CN(c1ccnc(Nc2ccc(CS(C)(=O)=O)cc2)n1)C1CCN(Cc2ccccc2)CC1 [TCMDC-134396] | -3.005
6 | FC(F)(F)c1ccc2nc(-c3cccc(-c4cccc(CNCCN5CCNCC5)c4)c3)[nH]c2c1 [TCMDC-132871] | 79.56
7 | O=C(Nc1cccc(Cl)c1Cl)N[C@H]1CCN(CCCCCNC(=O)C2CC2c2ccc(Cl)c(Cl)c2)C1 (stereo partly drawn) [TCMDC-136267] | -46.93
8 | COc1cc(CC(C)NCC(O)c2cccc(C(F)(F)F)c2)ccc1OCc1ccccc1 (stereo not drawn) [TCMDC-131479] | 14.56
9 | CCn1ncc2c(NC3CCOCC3)c(CNC(=O)c3ccnn3C)c(C)nc21 [TCMDC-136560] | 97.63
10 | COC[C@H]1CCCN1Cc1ccc(-c2ccc(-c3nc4ccccc4[nH]3)s2)cc1 [TCMDC-136785] | -1.728
11 | c1cn(-c2ccc(CNc3nccc(Nc4ccc(OCCN5CCOCC5)cc4)n3)cc2)cn1 [TCMDC-134665] | 13.33
12 | Cc1cccc2[nH]c(-c3ccc(-c4cccc(NCc5cn6cccnc6n5)c4)cc3)nc12 [TCMDC-136896] | -19.99
13 | O=C(NCCCN1CCC(N2CCCCC2)CC1)C1=Cc2cc(Br)ccc2OC1 [TCMDC-124696] | 29.02
14 | CN(C)CCOc1ccc(-c2cc(-c3ccc(Cl)c(O)c3)c(-c3ccncc3)[nH]2)cc1 [TCMDC-141255] | -84.18
15 | Cc1ccc(NC(=O)c2ccc(N3CCN(c4ccncc4)CC3)cn2)cc1F [TCMDC-135156] | 103.4
16 | Oc1ccccc1CNCC(O)c1cccc(C(F)(F)F)c1 (stereo not drawn) [TCMDC-140303] | 18.18
17 | CCCCCC(=O)N1CCOC(CCN2CCC(c3ccccc3)CC2)(c2ccc(Cl)c(Cl)c2)C1 (stereo not drawn) [TCMDC-135328] | -33.56
18 | O=c1cc(NCCC(CNCc2ccoc2)NCc2cc(Br)cc(Br)c2)[nH]c2ccccc12 (stereo not drawn) [TCMDC-140343] | 58.98
19 | Cn1c2c(c3ccccc31)CN(CCC1(c3ccc(Cl)c(Cl)c3)CN(C(=O)c3ccccc3)CCO1)CC2 (stereo not drawn) [TCMDC-135562] | -29.91
20 | CCCCCCNC(=O)C1Cc2c([nH]c3ccccc23)C2(CCN(CCc3ccccc3)CC2)N1 (stereo not drawn) [TCMDC-141085] | -57.94
21 | Cc1[nH]c(C)c(-c2ccc(-c3ccccc3Cl)nc2)c(=O)c1Br [TCMDC-136157] | 75.71

Row | Structure (SMILES) | % Inhibition [%]
22 | Clc1ccc(-c2cc(-c3csc(NCCN4CCCCC4)n3)on2)cc1 [TCMDC-140321] | -2.378
23 | CN(C)CC(=O)Nc1cccc(Nc2nccc(NCC(O)c3ccccc3)n2)c1 (stereo not drawn) [TCMDC-136472] | 19.31
24 | O=C(NCCNc1noc(-c2sccc2Br)n1)c1ccc(Cl)cc1 [TCMDC-134182] | 2.834
25 | COc1ccc(Nc2ncc(C#N)c(Nc3ccccc3C(N)=O)n2)cc1N1CCN(C)CC1 [TCMDC-134117] | -97.62
26 | O=C(Nc1cccc(C(F)(F)F)c1)NC1CCN(c2ccnc3cc(Cl)ccc23)C1 (stereo not drawn) [TCMDC-133406] | -28.21
27 | O=C(NCc1cccc(OC(F)(F)F)c1)c1cnc2c(c1)nc(-c1cnc(-c3ccccc3)[nH]1)n2CCc1cnc[nH]1 [TCMDC-139690] | -64.98
28 | COc1ccc(NC(=O)NC2CCN(CCCCCNC(=O)/C=C/c3ccc(Cl)c(Cl)c3)C2)c(OC)c1 (stereo not drawn) [TCMDC-139525] | 95.6
29 | COc1ccc(CCN(C)CCOc2ccc(NC(=O)c3cccc4cc5ccccc5nc34)cc2)cc1OC [TCMDC-132112] | -28.68
30 | O=C(/C=C/c1cccc(Cl)c1)Nc1ccc2nc(CN3CCCC3)ccc2c1 [TCMDC-135628] | -49.28
31 | COc1ccc2nccc(NN=Cc3cccnc3)c2c1 [TCMDC-142032] | -14.51
32 | CC[C@H]1CN2CC[C@@H]1C[C@H]2[C@H](O)c1cc(-c2cc(Cl)cc(Cl)c2)nc2ccc(OC)cc12 [TCMDC-141351] | 45.7
33 | NC(=Nc1nc(-c2ccccn2)cc2ccccc12)c1cccc(Cl)c1 [TCMDC-123745] | 62.24
34 | Cc1ccc2nc3sc(C(=O)NCCCN4CCC(N5CCCCC5)CC4)cc3cc2c1 [TCMDC-125157] | 73.7
35 | CN(C)CCNCc1ccc(-c2cccc(-c3nc4ccccc4[nH]3)c2)cc1 [TCMDC-132539] | 20.35
36 | COc1cc(OC)cc(-c2nc3c(C#N)c(OCCN(C)C)ccc3[nH]2)c1 [TCMDC-133764] | 10.97
37 | COc1cc(Cc2cnc(N)nc2N)cc(OCCCCCCN2C(=O)c3ccccc3C2=O)c1OC [TCMDC-138043] | 3.318
38 | O=C(/C=C/c1ccc(Cl)c(Cl)c1)NCCCCN1CCC(c2c[nH]c3ccccc23)CC1 [TCMDC-139333] | -7.285
39 | Cc1cccc2[nH]c(-c3cccc(-c4cccc(CN5CCN(c6ccncc6)CC5)c4)c3)nc12 [TCMDC-132910] | 41.94
40 | C=CC[C@H](C[C@H](O)[C@H](Cc1ccccc1)NC(=O)c1ccc(-c2cccnn2)cc1)C(=O)NC1CCCCC1 [TCMDC-141421] | -14.32
41 | CCOC(=O)N1CCN(CCCNc2c3ccc(Cl)cc3nc3ccc(OC)cc23)CC1 [TCMDC-137480] | 40.55
42 | O=C(NCCNc1ccnc(Nc2ccc(F)cc2)n1)Nc1ccc2c(c1)OCO2 [TCMDC-133641] | -26.39

Row | Structure (SMILES) | % Inhibition [%]
43 | Cc1cc(C(=O)CN2C(=O)NC(C)(c3ccc4ccccc4c3)C2=O)c(C)n1Cc1ccco1 (stereo not drawn) [TCMDC-125044] | -21.37
44 | CCCCCCN1CCCN(Cc2ccc(C(=O)Nc3ccc(CC)cc3)cc2)CC1 [TCMDC-136450] | 13.19
45 | CCCN(CC(=O)NCCc1ccccc1)c1ccc(C#N)c2ccccc12 [TCMDC-135545] | -10.84
46 | O=S(=O)(ON=C1CCc2ccccc21)c1ccc(Cl)cc1 [TCMDC-125427] | 20.26
47 | O=C(Nc1cccc(-c2csc(-c3nc4ccccc4[nH]3)c2)c1)c1cccnc1 [TCMDC-132403] | 77.71
48 | O=C(NCc1ccc(Cl)cc1)c1ccc(CN2CCCN(CC3CCCCC3)CC2)cc1 [TCMDC-136441] | -2.203
49 | CC(C)CNCc1cccc(-c2ccc(CN(CCCN3CCN(C)CC3)C(=O)CCC3CCCC3)cc2)c1 [TCMDC-140558] | 107.6
50 | COc1ccc2nccc(CCC3(O)CCC(NCc4cc5c(cc4F)SCC(=O)N5)CC3)c2c1 (stereo not drawn) [TCMDC-141917] | 62.44
51 | CC[C@H]1CN2CC[C@@H]1C[C@H]2[C@H](O)c1cc(-c2ccccc2)nc2ccc(O)cc12 [TCMDC-141380] | 89.63
52 | CCc1cc(NCc2ccncc2)nc(Nc2ccc(F)cc2)n1 [TCMDC-134015] | 15.5
53 | Clc1ccc(CNc2nc(NCCc3cnc[nH]3)nc(N3CCCC4CCCCC43)n2)cc1 (stereo not drawn) [TCMDC-139743] | 10.44
54 | COc1ccc(S(=O)(=O)NC2CCN(CCCOc3ccnc4cc(Cl)ccc34)C2)cc1OC (stereo not drawn) [TCMDC-136146] | -25.22
55 | CC(=O)N(C)c1cccc(C(=O)Nc2cccc(-c3ccc(-c4nc5ccc(C(F)(F)F)cc5[nH]4)cc3)c2)c1 [TCMDC-137073] | 81.14
56 | Cc1ccc(CN2CCCCC(NC(=O)c3cc4ccccc4s3)C2)cc1 (stereo not drawn) [TCMDC-141748] | -37.31
57 | COc1cccc(Nc2nc(C)cc(Nc3cccc(C#N)c3)n2)c1 [TCMDC-133448] | 4.259
58 | O=C(c1ccc(-c2ccccn2)s1)N1CCc2cc3nccc(N4CCN5CCC[C@H]5C4)c3cc21 [TCMDC-140047] | 34.48
59 | CC1CCN(CCNC(=O)c2ccc3c(=O)n(Cc4ccc(Cl)cc4)c(=S)[nH]c3c2)CC1 [TCMDC-125693] | -28.57
60 | O=C(/C=C/c1ccc(C(F)(F)F)cc1)NCCCCCN1CCCN(C(=O)Nc2cccc(Cl)c2)CC1 [TCMDC-136108] | -11.12
61 | NC(N)=Nc1nc(-c2cccc(NC(=O)Cc3ccccc3)c2)cs1 [TCMDC-139599] | 13.87
62 | CCCCN(CCCC)CCNC(=O)c1cc(OC(F)(F)F)ccc1O [TCMDC-141130] | -10.84
63 | CN1CCN(Cc2nc(-c3ccc4c(Nc5ccc(F)c(O)c5)ccnc4c3)cs2)CC1 [TCMDC-138439] | 95.29
